In PubChem BioAssay (NCI):
The panel holds about 83,000 compounds, 20% with a hit somewhere; the sample as a whole holds those more often.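 Method: cells in 96-well plates; compound added at one concentration; 48 h incubation; percent growth measured; values under 10 scored active.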 Calls of active or inactive are those of the source.

How the values were obtained:
Assay in all cases: NCI-60 one-dose screen, 48 h (100 = growth as untreated, 0 = no growth, -100 = all killed)
Conditions in all cases: 10 µM unless noted
NCI-H23 lung = tested on: NCI-H23 lung
NCI-H226 lung = tested on: NCI-H226 lung
NCI-H322M lung = tested on: NCI-H322M lung
HOP-62 NSCLC = tested on: HOP-62 NSCLC
NCI-H460 lung = tested on: NCI-H460 lung
HOP-92 NSCLC = tested on: HOP-92 NSCLC
NCI-H522 lung = tested on: NCI-H522 lung
A549/ATCC NSCLC = tested on: A549/ATCC NSCLC
786-0 renal = tested on: 786-0 renal
COLO 205 colon = tested on: COLO 205 colon

Measured: growth

Cn1cc(-c2nc(-c3c[nH]c4c(Cl)nccc34)cs2)c2ccccc21
inactive: NCI-H23 lung 98.6% | NCI-H226 lung 103% | NCI-H322M lung 99.4% | HOP-62 NSCLC 92.5% | NCI-H460 lung 95.5% | HOP-92 NSCLC 80.4% | NCI-H522 lung 85.5% | A549/ATCC NSCLC 66.7% | 786-0 renal 87.4% | COLO 205 colon 102%

C=CCn1c(SCC(=O)Nc2ccc(C(=O)/C=C/c3ccc(Cl)cc3)cc2)nnc1-c1ccccc1
inactive: NCI-H23 lung 95% | NCI-H226 lung 94.7% | NCI-H322M lung 96.7% | HOP-62 NSCLC 97% | NCI-H460 lung 106% | HOP-92 NSCLC 93.2% | NCI-H522 lung 82.2% | A549/ATCC NSCLC 93.2% | 786-0 renal 81.8% | COLO 205 colon 105%

COC(=O)[C@H](C)NC(=O)[C@@H]1CCCN1C(=O)CNC(=O)[C@H](C)N
inactive: NCI-H23 lung 105% | NCI-H226 lung 101% | NCI-H322M lung 96.5% | HOP-62 NSCLC 114% | NCI-H460 lung 106% | HOP-92 NSCLC 89% | NCI-H522 lung 96.2% | A549/ATCC NSCLC 106% | 786-0 renal 98% | COLO 205 colon 104%

CCCn1cnc2c(c1=N)C(c1ccc(Cl)cc1)c1sc3c(F)cccc3c1O2 (stereo not given)
inactive: NCI-H23 lung 81.8% | NCI-H226 lung 85.5% | NCI-H322M lung 75.6% | HOP-62 NSCLC 96.9% | NCI-H460 lung 66.2% | HOP-92 NSCLC 79.3% | NCI-H522 lung 69.7% | A549/ATCC NSCLC 76% | 786-0 renal 69.3%
active: COLO 205 colon -67.9%

CN(C)c1ccc(Cc2cc(-c3ccccc3)nn(C/C(=N/O)c3ccccc3)c2=O)cc1
inactive: NCI-H23 lung 57.4% | NCI-H226 lung 60.5% | NCI-H322M lung 80.4% | HOP-62 NSCLC 75.1% | NCI-H460 lung 42.6% | HOP-92 NSCLC 55.9% | NCI-H522 lung 41.2% | A549/ATCC NSCLC 30.2% | 786-0 renal 75.4% | COLO 205 colon 58.4%

CS(=O)(=O)c1cccc(Nc2ncc3cc(-c4ccccc4Cl)ccc3n2)c1
active: NCI-H460 lung 5.47% | HOP-92 NSCLC -1.06% | NCI-H522 lung -44.3% | COLO 205 colon -8.05%
inactive: NCI-H23 lung 26.7% | NCI-H226 lung 31.1% | NCI-H322M lung 26.8% | HOP-62 NSCLC 15.3% | A549/ATCC NSCLC 13.8% | 786-0 renal 12.2%

CC1(C)CCC[C@]23C(=O)O[C@](O)(C(=O)C4=C[C@@](C)(/C=C/CCCc5ccc6ccc7cccc8ccc5c6c78)CC[C@@]42O)[C@@H]13
active: NCI-H23 lung -60.6% | NCI-H226 lung -69.5% | NCI-H322M lung -98.6% | HOP-62 NSCLC -66.1% | NCI-H460 lung -74.5% | HOP-92 NSCLC -83.9% | NCI-H522 lung -62.6% | A549/ATCC NSCLC -70.5% | 786-0 renal -79.3% | COLO 205 colon -72.4%

COc1cccc(-c2cc(-c3ccc(Nc4nc(Nc5ccc(Cl)cc5)nc(Nc5ccc(Cl)cc5)n4)cc3)nc(N)c2C#N)c1
active: HOP-92 NSCLC -85.7% | COLO 205 colon -30.4%
inactive: NCI-H23 lung 37.9% | NCI-H226 lung 10.5% | NCI-H322M lung 99.9% | HOP-62 NSCLC 95% | NCI-H460 lung 69% | NCI-H522 lung 87.4% | A549/ATCC NSCLC 43% | 786-0 renal 59.2%

CN(CCNc1ccc(C(=N)N)cc1)c1ccc(C(=N)N)cc1
inactive: NCI-H23 lung 81.3% | NCI-H226 lung 52.7% | NCI-H322M lung 71% | HOP-62 NSCLC 112% | NCI-H460 lung 47.9% | HOP-92 NSCLC 62.7% | NCI-H522 lung 87.6% | A549/ATCC NSCLC 41.9% | 786-0 renal 102% | COLO 205 colon 135%

C/C(=N\NC(=O)c1ccc(C(C)(C)C)cc1)c1ccc(O)cc1O
active: NCI-H460 lung 3.99% | COLO 205 colon 7.24%
inactive: NCI-H23 lung 23.7% | NCI-H226 lung 25.6% | NCI-H322M lung 25.5% | HOP-62 NSCLC 20.9% | HOP-92 NSCLC 59.3% | NCI-H522 lung 27.5% | A549/ATCC NSCLC 21.5% | 786-0 renal 15.3%

CO[C@H]1/C=C/O[C@@]2(C)Oc3c(C)c(O)c4c(O)c(c5c(nc6cc(C)ccn65)c4c3C2=O)NC(=O)/C(C)=C\C=C\[C@H](C)[C@H](O)[C@@H](C)C(O)[C@@H](C)[C@H](OC(C)=O)[C@@H]1C (stereo not given in full)
active: HOP-62 NSCLC 3.22% | COLO 205 colon 0.546%
inactive: NCI-H23 lung 99.6% | NCI-H226 lung 96.1% | NCI-H322M lung 97.4% | NCI-H460 lung 114% | HOP-92 NSCLC 98.7% | NCI-H522 lung 91.1% | A549/ATCC NSCLC 104% | 786-0 renal 95.3%

CCOC(=O)c1c(C)nc2c(c1N)C(=O)C(=O)N2CCc1ccc(OC)c(OC)c1
inactive: NCI-H23 lung 67% | NCI-H226 lung 74% | NCI-H322M lung 109% | HOP-62 NSCLC 58.9% | NCI-H460 lung 88.2% | HOP-92 NSCLC 81.8% | NCI-H522 lung 31.9% | A549/ATCC NSCLC 66% | 786-0 renal 82.9% | COLO 205 colon 99.3%

O=C(/C=C/c1ccc(Cl)cc1)c1ccc(Nc2ccnc3cc(Cl)ccc23)cc1
inactive: NCI-H23 lung 71.1% | NCI-H226 lung 111% | NCI-H322M lung 89.6% | HOP-62 NSCLC 72.2% | NCI-H460 lung 133% | HOP-92 NSCLC 15.2% | NCI-H522 lung 88.3% | A549/ATCC NSCLC 62.7% | 786-0 renal 62.8% | COLO 205 colon 107%

Cc1csc(Nc2nc(-c3cccc(Cl)c3)nc(C(Cl)(Cl)Cl)n2)n1
inactive: NCI-H23 lung 79% | NCI-H226 lung 95.6% | HOP-62 NSCLC 20.3% | HOP-92 NSCLC 32.7% | NCI-H522 lung 83.6% | 786-0 renal 59.5%
active: NCI-H322M lung -23.1% | NCI-H460 lung 9.9% | A549/ATCC NSCLC 1.73% | COLO 205 colon -38.6%

CC1=NN(c2cccc(Cl)c2)C(=O)/C1=C\C=C\c1ccccc1
inactive: NCI-H23 lung 26.3% | NCI-H322M lung 112% | HOP-62 NSCLC 22.3% | NCI-H460 lung 101% | HOP-92 NSCLC 101% | NCI-H522 lung 34.4% | A549/ATCC NSCLC 94.5% | 786-0 renal 35.5%
active: NCI-H226 lung 3.87% | COLO 205 colon 4.77%

COc1ccc2c(O)cc3c(c2c1)[C@H](CCl)CN3C(=O)c1cc2cc(NC(=O)CCN3CCOCC3)ccc2[se]1
active: NCI-H23 lung -50.7% | NCI-H226 lung -12.5% | NCI-H322M lung -87.8% | HOP-62 NSCLC -79.7% | NCI-H460 lung -7.37% | NCI-H522 lung -82.5% | A549/ATCC NSCLC -29.5% | 786-0 renal -59.8% | COLO 205 colon -78.2%
inactive: HOP-92 NSCLC 94.8%

C1=C2CCCC3=Cc4ccccc4OC23Oc2ccccc21
active: NCI-H522 lung 3.9%
inactive: NCI-H23 lung 42.3% | NCI-H226 lung 56.4% | NCI-H322M lung 50.8% | HOP-62 NSCLC 41.6% | NCI-H460 lung 13.5% | HOP-92 NSCLC 61.4% | A549/ATCC NSCLC 32.7% | 786-0 renal 26.4% | COLO 205 colon 25.4%

CN1CCN(c2ccc(Nc3ncc4[nH]c(=O)n(Cc5ccccc5N)c4n3)cc2)CC1
inactive: NCI-H23 lung 97.5% | NCI-H226 lung 80.3% | NCI-H322M lung 100% | HOP-62 NSCLC 77.8% | NCI-H460 lung 102% | HOP-92 NSCLC 85.5% | NCI-H522 lung 77.1% | A549/ATCC NSCLC 97.5% | 786-0 renal 84.1% | COLO 205 colon 107%

O=c1oc2ccccc2cc1-c1nn(-c2ccccc2)cc1/C=N/Nc1nc(-c2ccccc2)c(N=Nc2ccccc2)s1
inactive: NCI-H23 lung 88.1% | NCI-H226 lung 99.5% | NCI-H322M lung 105% | HOP-62 NSCLC 71.6% | NCI-H460 lung 73.5% | HOP-92 NSCLC 79.7% | NCI-H522 lung 41.5% | A549/ATCC NSCLC 50.1% | 786-0 renal 90.7% | COLO 205 colon 72.8%

Oc1ccc(Cc2ccc(O)c3ncccc23)c2cccnc12
inactive: NCI-H226 lung 12.1% | 786-0 renal 19% | COLO 205 colon 71%
active: NCI-H23 lung 9.78% | NCI-H322M lung 9.39% | HOP-62 NSCLC -2.91% | NCI-H460 lung 7.23% | HOP-92 NSCLC -25.9% | NCI-H522 lung -10.8% | A549/ATCC NSCLC 7.38%

Cc1c(C(=O)C(SC(=S)N2CCOCC2)SC(=S)N2CCOCC2)nnn1-c1ccc([N+](=O)[O-])cc1
inactive: NCI-H23 lung 108% | NCI-H226 lung 89.4% | NCI-H322M lung 98.7% | HOP-62 NSCLC 94.5% | NCI-H460 lung 98.8% | HOP-92 NSCLC 92.9% | NCI-H522 lung 80.3% | A549/ATCC NSCLC 96.5% | 786-0 renal 98.6% | COLO 205 colon 86.5%

COc1ccc(/C=N/NC(=O)Cn2nnc3ccccc32)cc1
inactive: NCI-H23 lung 101% | NCI-H226 lung 96.4% | NCI-H322M lung 89.1% | HOP-62 NSCLC 99.9% | NCI-H460 lung 96.6% | HOP-92 NSCLC 104% | NCI-H522 lung 90.9% | A549/ATCC NSCLC 96.5% | 786-0 renal 103% | COLO 205 colon 109%

N#CSCc1cc(Cl)c(CSC#N)cc1Cl
inactive: NCI-H23 lung 72.8% | NCI-H226 lung 73.3% | NCI-H322M lung 112% | HOP-62 NSCLC 113% | NCI-H460 lung 74.6% | HOP-92 NSCLC 11.8% | NCI-H522 lung 22.5% | A549/ATCC NSCLC 120% | 786-0 renal 71.4% | COLO 205 colon 61.6%

CCCN1C(=O)N(CCC)C2C1NC(=S)N2/N=C/C=C/c1ccccc1OC (stereo not given)
inactive: NCI-H23 lung 36.4% | NCI-H226 lung 55.4% | NCI-H322M lung 44.6% | HOP-62 NSCLC 38.7% | HOP-92 NSCLC 77.4% | A549/ATCC NSCLC 13.1% | 786-0 renal 35.6% | COLO 205 colon 17.6%
active: NCI-H460 lung 6.85% | NCI-H522 lung -11.3%
